Screen size: about 5,500 compounds; about 2,000 (36%) were called active. Roughly 18% stayed inconclusive and do not appear here. This is one part of the list. Unmarked numbers belong to inactive results. No stated cut-off is given here; in the data, active means normalized growth mostly below about 0.91 (no sharp cut-off); inconclusive means no clear call, values can overlap the other calls; inactive means mostly above about 0.92.
Assay: chemical genetic growth profiling, strain panel (AID 1159580);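 further: tested at 20 µM; growth read once vehicle control cultures reached saturation at 30 °C; 1 = growth at the plate median or of vehicle wells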
Details: growth OD

Molecule `CC(CN(C)C)CN1c2ccccc2Sc2ccccc21` (configuration not stated) has a normalized growth (S. cerevisiae deletion strains, locus YJR075W, strain HOC1, stronger effect = lower value) of 0.986, a normalized growth (S. cerevisiae deletion strains, locus YKL009W, strain mrt4, stronger effect = lower value) of 0.99 and a normalized growth (S. cerevisiae deletion strains, locus YKL068W, stronger effect = lower value) of 0.981. The normalized growth (S. cerevisiae deletion strains, locus YKL085W, strain MDH1 (second series), stronger effect = lower value) was 1.01, the normalized growth (S. cerevisiae deletion strains, locus YKL085W, strain MDH1, stronger effect = lower value) was 1.01 and the normalized growth (S. cerevisiae deletion strains, locus YKL160W, strain elf1, stronger effect = lower value) was 1.01. It also gave a normalized growth (S. cerevisiae deletion strains, locus YKL190W, strain CNB1, stronger effect = lower value) of 0.999, a normalized growth (S. cerevisiae deletion strains, locus YKR001C, strain vps1, stronger effect = lower value) of 0.991 and a normalized growth (S. cerevisiae deletion strains, locus YKR026C, strain gcn3, stronger effect = lower value) of 1.02. For the same molecule, the normalized growth (S. cerevisiae deletion strains, locus YKR091W, strain srl3, stronger effect = lower value) was 1.02, the normalized growth (S. cerevisiae deletion strains, locus YLL001W, strain dnm1, stronger effect = lower value) was 1.02 and the normalized growth (S. cerevisiae deletion strains, locus YLL026W, stronger effect = lower value) was 1.02. The normalized growth (S. cerevisiae deletion strains, locus YLL041C, strain sdh2, stronger effect = lower value) was 1.01, the normalized growth (S. cerevisiae deletion strains, locus YLR027C, strain aat2, stronger effect = lower value) was 1.02 and the normalized growth (S. cerevisiae deletion strains, locus YLR039C, strain RIC1, stronger effect = lower value) was 1.34 [resistant] (active). The normalized growth (S. cerevisiae deletion strains, locus YLR058C, strain SHM2, stronger effect = lower value) was 0.985, the normalized growth (S. cerevisiae deletion strains, locus YLR102C, strain apc9, stronger effect = lower value) was 0.993 and the normalized growth (S. cerevisiae deletion strains, locus YLR113W, strain HOG1, stronger effect = lower value) was 0.988. For the same molecule, the normalized growth (S. cerevisiae deletion strains, locus YLR221C, strain rsa3, stronger effect = lower value) was 1.02, the normalized growth (S. cerevisiae deletion strains, locus YLR258W, strain gsy2, stronger effect = lower value) was 1.02 and the normalized growth (S. cerevisiae deletion strains, locus YLR262C, strain YPT6 (second series), stronger effect = lower value) was 1.1. The normalized growth (S. cerevisiae deletion strains, locus YLR262C, strain YPT6, stronger effect = lower value) was 1.44 [resistant] (active), the normalized growth (S. cerevisiae deletion strains, locus YLR268W, strain sec22, stronger effect = lower value) was 0.918 and the normalized growth (S. cerevisiae deletion strains, locus YLR320W, strain mms22, stronger effect = lower value) was 1.01. The normalized growth (S. cerevisiae deletion strains, locus YLR330W, strain CHS5, stronger effect = lower value) was 0.999, the normalized growth (S. cerevisiae deletion strains, locus YLR342W, strain FKS1 (second series), stronger effect = lower value) was 0.888 and the normalized growth (S. cerevisiae deletion strains, locus YLR342W, strain FKS1, stronger effect = lower value) was 1.03. For the same molecule, the normalized growth (S. cerevisiae deletion strains, locus YLR357W, strain rsc2, stronger effect = lower value) was 1.04, the normalized growth (S. cerevisiae deletion strains, locus YLR370C, strain arc18, stronger effect = lower value) was 1.02 and the normalized growth (S. cerevisiae deletion strains, locus YLR371W, strain rom2, stronger effect = lower value) was 0.994. It also gave a normalized growth (S. cerevisiae deletion strains, locus YLR384C, strain iki3, stronger effect = lower value) of 1.02, a normalized growth (S. cerevisiae deletion strains, locus YLR418C, strain cdc73, stronger effect = lower value) of 0.874 and a normalized growth (S. cerevisiae deletion strains, locus YML016C, strain PPZ1, stronger effect = lower value) of 0.992. It also gave a normalized growth (S. cerevisiae deletion strains, locus YML032C, strain rad52, stronger effect = lower value) of 0.968, a normalized growth (S. cerevisiae deletion strains, locus YML120C, strain ndi1, stronger effect = lower value) of 0.998 and a normalized growth (S. cerevisiae deletion strains, locus YML124C, strain tub3, stronger effect = lower value) of 0.995. The normalized growth (S. cerevisiae deletion strains, locus YMR058W, strain fet3, stronger effect = lower value) was 1.01, the normalized growth (S. cerevisiae deletion strains, locus YMR078C, strain ctf18, stronger effect = lower value) was 0.985 and the normalized growth (S. cerevisiae deletion strains, locus YMR125W, strain sto1, stronger effect = lower value) was 1.02. The normalized growth (S. cerevisiae deletion strains, locus YMR129W, stronger effect = lower value) was 1.02, the normalized growth (S. cerevisiae deletion strains, locus YMR205C, strain PFK2, stronger effect = lower value) was 1.03 and the normalized growth (S. cerevisiae deletion strains, locus YMR223W, strain ubp8, stronger effect = lower value) was 0.98. The normalized growth (S. cerevisiae deletion strains, locus YMR231W, strain pep5, stronger effect = lower value) was 1.03, the normalized growth (S. cerevisiae deletion strains, locus YMR263W, strain SAP30, stronger effect = lower value) was 0.978 and the normalized growth (S. cerevisiae deletion strains, locus YMR307W, strain GAS1, stronger effect = lower value) was 1.03. It also gave a normalized growth (S. cerevisiae deletion strains, locus YNL067W, strain RPL9B, stronger effect = lower value) of 0.967, a normalized growth (S. cerevisiae deletion strains, locus YNL071W, strain lat1, stronger effect = lower value) of 1.02 and a normalized growth (S. cerevisiae deletion strains, locus YNL128W, strain TEP1, stronger effect = lower value) of 0.988. It also gave a normalized growth (S. cerevisiae deletion strains, locus YNL153C, strain GIM3, stronger effect = lower value) of 0.953, a normalized growth (S. cerevisiae deletion strains, locus YNL183C, strain NPR1, stronger effect = lower value) of 0.948 and a normalized growth (S. cerevisiae deletion strains, locus YNL209W, strain ssb2, stronger effect = lower value) of 1.02. It also gave a normalized growth (S. cerevisiae deletion strains, locus YNL233W, strain BNI4, stronger effect = lower value) of 0.969, a normalized growth (S. cerevisiae deletion strains, locus YNL248C, strain rpa49, stronger effect = lower value) of 1.02 and a normalized growth (S. cerevisiae deletion strains, locus YNL250W, strain rad50, stronger effect = lower value) of 0.985. The normalized growth (S. cerevisiae deletion strains, locus YNL271C, strain bni1, stronger effect = lower value) was 0.992, the normalized growth (S. cerevisiae deletion strains, locus YNL298W, strain CLA4, stronger effect = lower value) was 0.991 and the normalized growth (S. cerevisiae deletion strains, locus YNL307C, strain MCK1, stronger effect = lower value) was 0.974. For the same molecule, the normalized growth (S. cerevisiae deletion strains, locus YNL322C, strain KRE1 (second series), stronger effect = lower value) was 1.04, the normalized growth (S. cerevisiae deletion strains, locus YNL322C, strain KRE1, stronger effect = lower value) was 0.998 and the normalized growth (S. cerevisiae deletion strains, locus YNR049C, strain mso1, stronger effect = lower value) was 1.04. It also gave a normalized growth (S. cerevisiae deletion strains, locus YNR052C, strain pop2, stronger effect = lower value) of 0.974, a normalized growth (S. cerevisiae deletion strains, locus YOL006C, strain TOP1, stronger effect = lower value) of 0.922 and a normalized growth (S. cerevisiae deletion strains, locus YOL012C, strain htz1) of 0.837. It also gave a normalized growth (S. cerevisiae deletion strains, locus YOL147C, strain pex11, stronger effect = lower value) of 0.996, a normalized growth (S. cerevisiae deletion strains, locus YOR001W, strain rrp6, stronger effect = lower value) of 1.01 and a normalized growth (S. cerevisiae deletion strains, locus YOR061W, strain CKA2, stronger effect = lower value) of 0.996. It also gave a normalized growth (S. cerevisiae deletion strains, locus YOR069W, strain VPS5, stronger effect = lower value) of 0.984, a normalized growth (S. cerevisiae deletion strains, locus YOR070C, strain gyp1, stronger effect = lower value) of 1.02 and a normalized growth (S. cerevisiae deletion strains, locus YOR080W, strain dia2, stronger effect = lower value) of 1.02. It also gave a normalized growth (S. cerevisiae deletion strains, locus YOR083W, strain WHI5, stronger effect = lower value) of 0.987, a normalized growth (S. cerevisiae deletion strains, locus YOR106W, strain vam3, stronger effect = lower value) of 1.05 and a normalized growth (S. cerevisiae deletion strains, locus YOR136W, strain idh2, stronger effect = lower value) of 0.987. For the same molecule, the normalized growth (S. cerevisiae deletion strains, locus YOR144C, strain elg1, stronger effect = lower value) was 0.993, the normalized growth (S. cerevisiae deletion strains, locus YOR184W, strain ser1, stronger effect = lower value) was 1.02 and the normalized growth (S. cerevisiae deletion strains, locus YOR231W, strain MKK1, stronger effect = lower value) was 0.997. It also gave a normalized growth (S. cerevisiae deletion strains, locus YOR265W, strain rbl2, stronger effect = lower value) of 1.03, a normalized growth (S. cerevisiae deletion strains, locus YOR270C, strain vph1, stronger effect = lower value) of 1.08 and a normalized growth (S. cerevisiae deletion strains, locus YOR290C, strain snf2, stronger effect = lower value) of 1.02. The normalized growth (S. cerevisiae deletion strains, locus YOR316C, strain cot1, stronger effect = lower value) was 0.992, the normalized growth (S. cerevisiae deletion strains, locus YPL051W, strain arl3, stronger effect = lower value) was 0.996 and the normalized growth (S. cerevisiae deletion strains, locus YPL055C, strain LGE1, stronger effect = lower value) was 0.992. It also gave a normalized growth (S. cerevisiae deletion strains, locus YPL078C, strain atp4, stronger effect = lower value) of 1.01, a normalized growth (S. cerevisiae deletion strains, locus YPL106C, strain sse1, stronger effect = lower value) of 1.03 and a normalized growth (S. cerevisiae deletion strains, locus YPL240C, strain hsp82, stronger effect = lower value) of 0.997. It also gave a normalized growth (S. cerevisiae deletion strains, locus YPL241C, strain CIN2, stronger effect = lower value) of 0.999, a normalized growth (S. cerevisiae deletion strains, locus YPL256C, strain CLN2, stronger effect = lower value) of 0.99 and a normalized growth (S. cerevisiae deletion strains, locus YPR119W, strain clb2, stronger effect = lower value) of 0.997. It also gave a normalized growth (S. cerevisiae deletion strains, locus YPR141C, strain kar3, stronger effect = lower value) of 0.983, a normalized growth (S. cerevisiae deletion strains, locus YPR163C, strain tif3, stronger effect = lower value) of 0.966 and a normalized growth (S. cerevisiae deletion strains, locus YPR167C, strain met16, stronger effect = lower value) of 0.99. The normalized growth (S. cerevisiae deletion strains, strain wtn01, stronger effect = lower value) was 0.968 and the normalized growth (S. cerevisiae strains, strain wild type, stronger effect = lower value) was 0.992.

From PubChem BioAssay AID1159580 (chemical genetic matrix, 2015)
